Screens: PubChem BioAssay, National Center for Advancing Translational Sciences (NCATS)
Rows were chosen to be rich in hits. Some 5.7% of all compounds tested hit in one or more screens of this group.
D3 ag: D3 dopamine receptor (human) agonism | P35462 | D3R DiscoveRx beta-arrestin cells, luminescence, 90 min | max activation, % | 410,000 tested, 0.58% active | AID 652048; in the data active = max activation above about 30%; also: 0% is about no effect
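Cells at 1500/well, incubated overnight, then treated with pinned compounds (dopamine as control) for 90 min at 37 degrees C. DiscoveRx reagent added for 30 - 60 minutes at room temperature; luminescence read.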
DRD3 antagonist: antagonists of human D3 dopamine receptor; P35462; D3R cells, DiscoveRx beta-arrestin luminescence, antagonist mode; stronger effect = lower value; max response, negative = inhibition, %; 360,000 tested, 2.5% active; in the data active = max response below about -50%; inconclusive = no clear call, values can overlap the other calls; also: % is scaled to controls: 0 for no effect and ±100 for the full control effect
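Cells expressing the human receptor were seeded at 1500 cells/well, incubated overnight at 37 degrees C in 5% CO2, then exposed to library compounds with dopamine controls for 90 minutes at 37 degrees C before luminescent detection.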
GLP1R cytotox: cytotoxicity in counter-screen for GLP-1R inverse agonists | Potency, µM (doses to about 38.3 µM), without a hit: at the highest dose activity change, negative = inhibition, usual class: inhibitors | HEK293 cAMP-luciferase reporter cells, luminescence, 24 h | AID 624418 | 410,000 tested, 0.13% active;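 also: loss of luciferase light is scored as toxicity; potency is read from the fitted curve at half-maximal effect; % is scaled to controls: 0 for no effect and ±100 for the full control effect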
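Seeding density was 200 cells/uL; after overnight-length (12 h) culture, 23 nL compounds went on for 24 h at 37 °C. Readout used a luciferase detection reagent, luminescence taken after 12 min at room temperature.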
GLP1R inv ag: acts as inverse agonist at human GLP-1 receptor; P43220; HEK293 GLP-1R CRE-luciferase, luminescence, 24 h; GLP-1R form is constitutively active; Potency, µM (titrated, usually from 38.3 µM), for the others: at the highest dose activity change, negative = inhibition, most hits filed as inhibitors; 410,000 tested, 1.6% active; AID 624417; also: potency is read from the fitted curve at half-maximal effect; % is scaled to controls: 0 for no effect and ±100 for the full control effect; nearly all actives have a fitted effect of over 55% in size
Target sequence (P43220 whole entry, looked up): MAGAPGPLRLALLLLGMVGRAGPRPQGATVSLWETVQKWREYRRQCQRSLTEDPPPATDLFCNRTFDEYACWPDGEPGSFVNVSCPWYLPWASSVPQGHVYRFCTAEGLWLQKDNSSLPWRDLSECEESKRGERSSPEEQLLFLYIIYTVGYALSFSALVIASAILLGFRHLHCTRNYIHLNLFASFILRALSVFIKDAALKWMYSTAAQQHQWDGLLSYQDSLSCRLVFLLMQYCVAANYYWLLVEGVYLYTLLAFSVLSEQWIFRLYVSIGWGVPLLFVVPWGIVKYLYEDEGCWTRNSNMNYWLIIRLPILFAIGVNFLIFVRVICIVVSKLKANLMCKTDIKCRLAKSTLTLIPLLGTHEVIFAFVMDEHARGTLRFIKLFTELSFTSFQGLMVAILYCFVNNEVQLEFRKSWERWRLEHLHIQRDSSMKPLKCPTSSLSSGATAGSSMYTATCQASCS
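Stable HEK293 clone (constitutively active GLP-1R + cAMP-response luciferase); 200 cells/uL plated, 12 h pre-culture, compound 24 hr, 37 deg C/5% CO2; detection reagent 12 min RT; luminescence.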
GLP-1R agonist: activates the human GLP-1 receptor; Potency, µM (doses to about 45.6 µM), without a hit: at the highest dose activation, usual class: activators; 380,000 tested, 0.007% active; P43220; HEK293 GLP-1R CRE-luciferase, luminescence, 4-6 h; cells express a hypersensitive GLP-1R form; also: potency is read from the fitted curve at half-maximal effect; % of control where 0% means no effect
ClpP mod: qHTS Assay for Activators of ClpP | purified B. subtilis ClpP, FRET peptide cleavage, 20 min | 340,000 tested, 1.9% active | ATP-dependent Clp protease proteolytic subunit (Bacillus subtilis (strain 168)), P80244 | Potency, µM (titrated, usually from 57.5 µM), for inactives: at the top dose activity change, negative = active; active = well fitted falling curve with a large enough effect; inconclusive = small, poorly fitted or top-dose-only effect; inactive = no such curve, though single readings can be large or run the other way; also: potency is read from the fitted curve at half-maximal effect; the source files actives as falling curves though it sought activators and does not explain the sign; nearly all actives have a fitted effect of over 65% in size
Target sequence (P80244 whole entry, looked up): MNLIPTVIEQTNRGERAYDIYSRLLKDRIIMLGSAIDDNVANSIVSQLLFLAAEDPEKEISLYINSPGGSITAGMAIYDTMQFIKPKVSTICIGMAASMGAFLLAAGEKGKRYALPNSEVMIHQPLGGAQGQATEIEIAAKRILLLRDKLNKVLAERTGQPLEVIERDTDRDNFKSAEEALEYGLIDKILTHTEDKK
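Buffer: 100 mM Tris/HCl pH8, 100 mM KCl, 0.05% low protease BSA, 2.5% glycerol, 0.01% Tween-20. ClpP 10 microg/mL final; 20 min RT; delta FRET normalized to ADEP and DMSO controls.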
ClpP inh valid: validation of B. subtilis ClpP protease hits (inhibitors) | shares compounds with ClpP mod | purified B. subtilis ClpP, FRET-FV substrate cleavage, 20 min | Potency, µM (doses to about 57.5 µM), without a hit: at the top dose activity change, negative = inhibition, usual class: inhibitors | 470 tested, 40% active | AID 743245; also: potency is read from the fitted curve at half-maximal effect; % is scaled to controls: 0 for no effect and ±100 for the full control effect; nearly all actives have a fitted effect of over 70% in size
* hit, by the source's call; i = inactive; ? = inconclusive; . = no result given. Unless noted, calls follow the shape of the dose curve; as a rule, active = well fitted curve in the direction sought with a large enough effect; inconclusive = small, poorly fitted or top-dose-only effect, or another doubt; inactive = no such curve, though single readings can be large; an effect the other way counts as inactive or inconclusive.

SMILES	D3 ag	DRD3 antagonist	GLP1R cytotox	GLP1R inv ag	GLP-1R agonist	ClpP mod	ClpP inh valid
Cc1cccc(N2CCN(C(=O)c3cn(C4CCCCC4)c(=O)c4c3c3ccccc3n4C)CC2)c1C	3	.	-5%	?	.	8.9µM*	-23%
CC(C)CNC(=O)NC1C(NC(=O)NCC(C)C)N(C)C(=O)N1C (stereo unspecified)	-2	0	15%	3%	1%	44%	0%
CC(NC(=O)C1CCN(S(=O)(=O)c2ccc(F)cc2)CC1)c1ccccc1 (stereo unspecified)	-17	.	-1%	-7%	.	?	-1%
COc1cccc(C(=O)N2CCCc3ccccc32)c1OC	0	-22	-4%	?	8%	-3%	.
CCOc1cc(C(=O)Nc2ccc(-c3nc4cc(C)ccc4o3)cc2)cc(OCC)c1OCC	6	.	-12%	?	0%	3.2µM*	31µM*
CCc1nc(Nc2ccncc2)c2oc3ccccc3c2n1	2	6	?	?	-3%	8.9µM*	?
CC1CCN(S(=O)(=O)c2ccc(NC(=O)c3cccs3)cc2)CC1	-6	0	-19%	?	1%	127%	-1%
COc1cccc(NC(=O)c2cc3c(=O)n(C)c4ccccc4c3n2C)c1	3	.	5%	11%	3%	216%	22µM*
Cc1ccc2oc(-c3ccc(NC(=O)CC(C)C)cc3)nc2c1	0	-4	-14%	0%	-5%	8.9µM*	?
COc1cccc(NC(=O)c2cc([N+](=O)[O-])ccc2NCc2cccnc2)c1	-9	3	?	-8%	2%	42%	0%
COc1cc2ccccc2cc1C(=O)Nc1ccc(Br)cn1	6	18	10%	11%	-5%	3.5µM*	?
Cc1c(C(=O)Nc2c(F)cccc2F)sc2ncn(Cc3ccccc3F)c(=O)c12	8	.	3%	-24%	.	-20%	.
Cc1oc(-c2cccs2)nc1CN1CC[C@@](O)(c2ccccc2)[C@H]2CCCC[C@@H]21	-12	?	-17%	?	7%	.	.
Cc1ccc(NC(=O)c2cnn(-c3ccc(C)c(C)c3)c2C2CCN(C(=O)OC(C)(C)C)CC2)c(C)c1	1	.	-16%	9%	.	2%	.
Cc1ccc(-c2nc3cccnc3o2)cc1NC(=O)COc1ccc(Cl)cc1C	0	12	20%	3%	-7%	?	.
O=C(Nc1ccc(Br)cc1)c1cc(-c2cccs2)nc2ccccc12	-14	.	-2%	4%	.	38%	24µM*
COc1cccc(CNc2ncnc3onc(-c4ccc(F)cc4)c23)c1	4	.	15%	3%	.	-1%	.
O=C(Nc1ccc(C(=O)NCCCN2CCCCC2)cc1)C1=CSCCO1	-5	12	0%	27%	13%	0%	.
O=C(Cn1c(=O)sc2ccccc21)NCCOc1ccccc1F	0	0	0%	-24%	4%	7.9µM*	-1%
COCc1cc(C)nc(Nc2ccccc2OC)c1C#N	6	-2	14%	2%	7%	-24%	.
CC1(C)Cc2c(c(N3CCOCC3)nc3sc(C(N)=O)c(N)c23)CO1	7	11	0%	32%	19%	-1%	.
O=c1c2ccccc2c(C=NCCCN2CCOCC2)c(O)n1Cc1ccccc1	-1	-13	-10%	?	19%	-1%	.
O=C(Nc1ccccc1Cl)c1cc2c(-c3ccccc3)nn(-c3ccccc3)c2s1	5	.	-5%	14%	-4%	?	19µM*
O=C(Nc1ccc(F)cc1)N1CCN2C(=O)c3ccccc3C12c1ccccc1 (stereo unspecified)	0	36	-2%	0%	-3%	4µM*	1%
COc1nc(-c2ccc(C)cc2)ccc1-c1noc(-c2cccnc2)n1	0	7	0%	23%	6%	?	19µM*
SMILES	D3 ag	DRD3 antagonist	GLP1R cytotox	GLP1R inv ag	GLP-1R agonist	ClpP mod	ClpP inh valid
Nc1nc(N2CCN(C(=O)c3ccco3)CC2)nc2ccccc12	-6	11	-18%	21%	6%	4.5µM*	27µM*
CC(=O)Nc1ccc2c(c1)nc1n2CCSC1	16	-3	7%	2%	-4%	40%	-1%
O=C(Cn1c(=O)n(Cc2ccccc2)c(=O)c2oc3ccccc3c21)Nc1ccc(Cl)cc1	0	.	0%	10%	.	-15%	.
O=C(NC(c1ccc(Cl)cc1)c1cnccn1)C1CCN(CCCc2ccccc2)CC1 (stereo unspecified)	-18	-1	-9%	-33%	-3%	-2%	.
Cc1cc(NC(=O)c2ccccc2)n(C(C)(C)C)n1	2	10	-12%	4%	0%	-3%	.
COc1ccc2c(c1)CCc1c(C(=O)Nc3cc(C)n(Cc4ccc(Cl)cc4)n3)noc1-2	3	21	0%	8%	9%	60%	-17%
O=C(NCCc1ccccc1)c1ccc(Nc2nc3ccccc3n3nnnc23)cc1	5	.	0%	12%	.	294%	?
COc1ccc(CCN2C(=O)COc3ccccc3C2C(=O)NCc2ccccc2)cc1OC (stereo unspecified)	8	13	1%	7%	4%	2%	.
COc1ccc(CN2C(=O)C(CC(=O)NCCN3CCOCC3)CC(C(=O)N3CCOCC3)=C2C)cc1 (stereo unspecified)	8	12	4%	-13%	1%	-2%	.
CCCOc1ccc(C(=O)Nc2ccc3oc(-c4ccc(N(C)C)cc4)nc3c2)cc1	-7	.	2%	-9%	.	1.3µM*	1%
COc1cc(OC)nc(C(NC(=O)C2CCN(Cc3ccc(N(C)C)cc3)CC2)c2ccc(F)cc2)n1 (stereo unspecified)	-15	?	2%	-16%	-4%	0%	.
O=C(Nc1cccc(Cl)c1)c1nc[nH]c1C(=O)NCc1ccccc1	0	0	-5%	3%	-5%	213%	?
COc1ccc2cc(C(=O)NCc3ccco3)c(=O)oc2c1	-1	-10	-4%	32%	0%	10µM*	22µM*
CCCCn1nnnc1C(c1ccccc1)N1CCN(c2cccc(C(F)(F)F)n2)CC1 (stereo unspecified)	-4	0	-1%	?	9%	?	.
CCCc1ccc(S(=O)(=O)N2CCC(Oc3ccc(-n4cnnn4)cc3)CC2)cc1	-6	.	1%	0%	.	1%	.
Cc1ccc(NS(=O)(=O)c2cccc(C(=O)N3CCCCC3)c2)cc1	2	18	-10%	?	21%	77%	0%
O=S(=O)(Nc1cccc(-c2cn3cccnc3n2)c1)c1ccc(F)cc1	-9	1	-9%	-16%	2%	4µM*	24µM*
CCOc1ccccc1-c1nc2c([nH]1)c(=O)n(C)c(=O)n2C	0	-20	-5%	7%	8%	3.5µM*	22µM*
